# In PubChem BioAssay (NCATS):
# Results filed as inconclusive are left out. Unmarked numbers belong to inactive results. Activity calls are given as the source filed them. Calls follow the shape of the dose curve; as a rule, active = well fitted inhibition curve with a large enough effect; inconclusive = small, poorly fitted or top-dose-only effect; inactive = no such curve, though single readings can be large or run the other way.
# Experiment: BET inhibitor-based combinations targeting novel dependencies in MECOM-rearranged (r) AML: HNT-34 cell line (AID 2202234); also: nearly all actives have a fitted effect of over 35% in size;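 as to viability (% of control): plate controls were vehicle wells for no effect and cell-free wells for full effect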
# Conditions: HNT-34 AML viability, CellTiter-Glo luminescence, 48 h; series mostly up to 46 µM; viability (% of control): at the top concentration
# Outline: (§1)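 Cells at 500/well were exposed for 48 hr to MIPE v5.0 drugs as 11-point dose curves. Viability was read by CellTiter-Glo luminescence and normalized to DMSO and empty-well controls. Activity was expressed as AUC and per-cell-line Z-AUC.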
# Potency is read from the fitted curve at half-maximal effect.
SMILES,viability (% of control),Potency
O=C(Nc1ccccc1)Nc1ccc(-c2ccc(C(=O)[C@@H]3CCC[C@H]3C(=O)O)cc2)cc1,97.6%,
CCOC(=O)[C@H](CCc1ccccc1)N[C@H]1CCc2ccccc2N(CC(=O)O)C1=O,110%,
CSC[C@H]1CN(Cc2c[nH]c3c(N)ncnc23)C[C@@H]1O,89.9%,
CCOc1cc(/C=C2/C(=O)N(c3ccccc3)N=C2C)cc(Cl)c1OCC(=O)OC,88.9%,
N#CC(c1ccnc(NCCc2cccnc2)n1)c1nc2ccccc2s1 (centres undefined),,14800 nM (active)
O=c1cc(N2CCOCC2)oc2c(-c3ccc4c(c3)OCCO4)csc12,,5250 nM (active)
C[C@@H]1N=C(N)NC(N(C)C)=N1,98.9%,
Cc1noc(C)c1-c1ccc(-c2cc(C(N)=O)c(NC(N)=O)s2)c(O[C@H]2CCNC2)c1,99.3%,
CCN(C(=O)c1ccccc1OC)c1cc2c(cc1N1CCNC[C@H]1C)n(C)c(=O)n2C,101%,
Cc1ccc(Sc2ccccc2N2CCNCC2)c(C)c1,,16600 nM (active)
O=C(O)/C=C/c1ccc(Cn2ccnc2)cc1,100%,
CC(C)(C(=O)NCC(F)(F)C(F)(F)F)C(=O)N[C@@H]1C(=O)Nc2ccccc2-c2ccccc21,93.1%,
CCO[C@@H]1OC(=O)C[C@@H]1NC(=O)[C@@H]1CCCN2C(=O)CC[C@H](NC(=O)c3nccc4ccccc34)C(=O)N12,106%,
CC(=O)NCC(=O)N1[C@@H]2CC[C@H]1c1ccc(Nc3ncc(C(F)(F)F)c(NC4CCC4)n3)cc12,,662 nM (active)
N#C/C(=C1/Nc2ccccc2S1)c1ccnc(OCc2ccc(CN3CCOCC3)cc2)n1,,16600 nM (active)
CN(C)C/C=C/C(=O)Nc1cc2c(Nc3ccc(F)c(Cl)c3)ncnc2cc1O[C@H]1CCOC1,,2950 nM (active)
C[C@@H]1C(=O)OC2[C@H](O)[C@]34[C@H]5C[C@@H](C(C)(C)C)[C@]36[C@@H](OC(=O)[C@@H]6O)O[C@@]4(C(=O)O5)[C@]21O (some centres undefined),108%,
Cc1ccc(-c2ncn(-c3ccc(Nc4nccc(-c5cccc(N6CCOCC6)c5)n4)cc3)n2)cn1,,2950 nM (active)
O=c1sn(-c2cccc3ccccc23)c(=O)n1Cc1ccccc1,62.5%,
Cc1nc2ccc(CN(C)c3ccc(C(=O)N[C@@H](CCC(=O)O)C(=O)O)s3)cc2c(=O)[nH]1,98.4%,
O=C(c1ccc(Nc2nc(C3CC3)cn3c(-c4cn[nH]c4)cnc23)c(F)c1)N1CCOCC1,,5250 nM (active)
CN(C)CC[C@H](CSc1ccccc1)Nc1ccc(S(=O)(=O)NC(=O)c2ccc(N3CCN(Cc4ccccc4-c4ccc(Cl)cc4)CC3)cc2)cc1[N+](=O)[O-],,1860 nM (active)
Cn1c(-c2ccccc2C(F)(F)F)nnc1C12CCC(c3noc(C4CC(F)(F)C4)n3)(CC1)CC2,86.4%,
COCCNc1cc(NC(=O)N2CCCc3cc(CN4CCN(C)CC4=O)c(C=O)nc32)ncc1C#N,102% [at 8.46 µM],
CC(C)c1ccc(Cn2ccc3c4c(N)nc(NC5CC5)nc4ccc32)cc1,,1320 nM (active)
CO[C@H]1/C=C/O[C@@]2(C)Oc3c(C)c(O)c4c(O)c(c5c(nc6cc(C)ccn65)c4c3C2=O)NC(=O)/C(C)=C\C=C\[C@H](C)[C@H](O)[C@@H](C)[C@@H](O)[C@@H](C)[C@H](OC(C)=O)[C@@H]1C,88.7%,
COC(=O)[C@H](CCCN=C(N)N)NS(=O)(=O)c1ccc(C)cc1,103%,
CC#Cc1cncc(-c2ccc3c(c2)[C@@]2(N=C(C)C(N)=N2)C2(CCC(OC)CC2)C3)c1 (some centres undefined),95.8%,

# Experiment: BET inhibitor-based combinations targeting novel dependencies in MECOM-rearranged (r) AML: UCSD-AML1 cell line (AID 2202235); also: nearly all actives have a fitted effect of over 40% in size;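 as to viability (% of control): plate controls were DMSO vehicle wells for no effect and blank wells for full effect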
# Conditions: UCSD-AML1 AML cells viability, CellTiter-Glo, 48 h; series mostly up to 46 µM; viability (% of control): at the top concentration
# Outline: as §1
SMILES,viability (% of control),Potency
CO[C@H]1O[C@@H]2O[C@@]3(C)CC[C@H]4[C@H](C)CC[C@@H]([C@H]1C)[C@@]24OO3,107%,
CCOC(=O)[C@H](CCc1ccccc1)N[C@H]1CCc2ccccc2N(CC(=O)O)C1=O,91.7%,
COc1ccccc1C(=O)Nc1cc2c(cc1N1CCNC[C@H]1C)n(C)c(=O)n2C,106%,
CSC[C@H]1CN(Cc2c[nH]c3c(N)ncnc23)C[C@@H]1O,90.7%,
CCOc1cc(/C=C2/C(=O)N(c3ccccc3)N=C2C)cc(Cl)c1OCC(=O)OC,101%,
N#CC(c1ccnc(NCCc2cccnc2)n1)c1nc2ccccc2s1 (centres undefined),,18600 nM (active)
C=C1[C@H](OC(=O)/C=C(\C)CC)C[C@@H](C(C)C)[C@@H]2[C@H]([C@@H](C)OC(C)=O)C(=O)C[C@@H]12,117%,
O=c1cc(N2CCOCC2)oc2c(-c3ccc4c(c3)OCCO4)csc12,,3320 nM (active)
Cc1noc(C)c1-c1ccc(-c2cc(C(N)=O)c(NC(N)=O)s2)c(O[C@H]2CCNC2)c1,105%,
CCN(C(=O)c1ccccc1OC)c1cc2c(cc1N1CCNC[C@H]1C)n(C)c(=O)n2C,106%,
CC(C)=CCC/C(C)=C/CC/C(C)=C/CSc1ccccc1C(=O)O,102%,
Cc1ccc(Sc2ccccc2N2CCNCC2)c(C)c1,,16600 nM (active)
O=C(O)/C=C/c1ccc(Cn2ccnc2)cc1,106%,
C[C@]12CCC3=C4CCC(=O)C=C4CC[C@H]3[C@@H]1CC[C@@]2(O)CC#N,105%,
CCO[C@@H]1OC(=O)C[C@@H]1NC(=O)[C@@H]1CCCN2C(=O)CC[C@H](NC(=O)c3nccc4ccccc34)C(=O)N12,109%,
CC(=O)NCC(=O)N1[C@@H]2CC[C@H]1c1ccc(Nc3ncc(C(F)(F)F)c(NC4CCC4)n3)cc12,,934 nM (active)

SMILES,viability (% of control),Potency
COc1ccc(/C=C\c2cc(OC)c(OC)c(OC)c2)cc1O,,11.8 nM (active)
CC[C@H](CO)Nc1nc(NCc2ccccc2)c2ncn(C(C)C)c2n1,,26300 nM (active)
COc1ccc(C(=O)N2CCN(C(=O)/C=C/c3ccc(Br)cc3)CC2)cc1,110%,
Cc1ccc(-c2ncn(-c3ccc(Nc4nccc(-c5cccc(N6CCOCC6)c5)n4)cc3)n2)cn1,,2350 nM (active)
Cc1ccc2cc(-c3c(C)ccc(C(=O)c4c(-c5ccccc5)n(C)n(-c5ccccc5)c4=O)c3N)ccc2n1,99.1%,
Cc1cc(O)cc2c1[C@]1(C)CC[C@H]3C(C)(C)CCC[C@]3(C)[C@H]1C2,14.8% [at 5.12 µM],
Cc1nc2ccc(CN(C)c3ccc(C(=O)N[C@@H](CCC(=O)O)C(=O)O)s3)cc2c(=O)[nH]1,,46.8 nM (active)
O=C(O)CCC=CCC[C@@H]1[C@H](N2CCCCC2)[C@@H](O)C[C@@H]1OCc1ccc(-c2ccccc2)cc1,104%,
CN(C)CC[C@H](CSc1ccccc1)Nc1ccc(S(=O)(=O)NC(=O)c2ccc(N3CCN(Cc4ccccc4-c4ccc(Cl)cc4)CC3)cc2)cc1[N+](=O)[O-],,2950 nM (active)
CC(C)(C)c1nc2c3cc[nH]c(=O)c3c3cc(F)ccc3c2[nH]1,,235 nM (active)
Cn1c(-c2ccccc2C(F)(F)F)nnc1C12CCC(c3noc(C4CC(F)(F)C4)n3)(CC1)CC2,102%,
COCCNc1cc(NC(=O)N2CCCc3cc(CN4CCN(C)CC4=O)c(C=O)nc32)ncc1C#N,96.8% [at 8.46 µM],
CC(C)c1ccc(Cn2ccc3c4c(N)nc(NC5CC5)nc4ccc32)cc1,,1320 nM (active)
CO[C@H]1/C=C/O[C@@]2(C)Oc3c(C)c(O)c4c(O)c(c5c(nc6cc(C)ccn65)c4c3C2=O)NC(=O)/C(C)=C\C=C\[C@H](C)[C@H](O)[C@@H](C)[C@@H](O)[C@@H](C)[C@H](OC(C)=O)[C@@H]1C,116%,
COC(=O)[C@H](CCCN=C(N)N)NS(=O)(=O)c1ccc(C)cc1,102%,
